Measurements reported in PubChem BioAssay AID1347426 (Functional Genomics Laboratory (NCATS/FGL), 2020).
Out of some 31,000 sequences screened, about 1,400 (4.5%) were called active. Only a selection was taken, and actives are over-represented in it overall. Unmarked numbers belong to inactive results.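 How the source made its calls: active means median seed-adjusted z-score above 1 or below -1; inactive means the rest.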

Assay: Novel Modifiers of Survival Motor Neuron (SMN) Protein: Gene Identification via Genome-wide siRNA Screen;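 further: luminescence tracks full-length SMN protein made from the SMN2 reporter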
Conditions: HEK293T SMN2-luciferase reporter, siRNA knockdown, 72 h; actives lie on both sides
Outline: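 Luciferase signal, proportional to full-length SMN made from an SMN2 cDNA reporter in stable HEK293T cells, was read 72 h after siRNA reverse transfection. Values were expressed as MAD scores after non-targeting-control normalization and log10 conversion; seed analysis flagged off-targets.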

Compared with UGCUAGUCCUGGGAACAGATT against PPM1J, GGUCAACAAUGCUUAUGCATT against DHRS1 is higher in median seed-adjusted z-score: -0.901 for the first, 0 for the second.

Compared with GCUUGAGAACUACCAGGUUTT against TAL2, ACAAUAAGCUGGACCUCUATT against TLR9 is higher in median seed-adjusted z-score: -0.395 for the first, -0.0834 for the second.

First: CAGUGGAUGUUAUUCCUCATT against RNF128
Second: GGACUACACGUACUUCUCATT against KIRREL3
The median seed-adjusted z-score of the first is lower: -0.377 for the first, -0.206 for the second.

Compared with CCAAGAGUGAUGCAGAGGATT against CABP4, GGUGCUACAUCCUAGAGAATT against SULF2 is lower in median seed-adjusted z-score: 0.146 for the first, -0.109 for the second.

Going from GCAAGACCUGGUCAGUAUATT against NOX4 to AGAAUGUCUUGAUUGUGGATT against HPRT1, the median seed-adjusted z-score rises from -0.246 to -0.0463.

Going from AGAAGUUCAUGGUCGGAGATT against SULT1A1 to GAUCGGCACUUACACCUGUTT against OPHN1, the median seed-adjusted z-score rises from -0.26 to 0.692.

Compared with AGAUCGACCAGAACGUGGATT against APOA4, CCACGUAACUAUCAUAAGATT against TLL1 is higher in median seed-adjusted z-score: 0.195 for the first, 0.396 for the second.

First: AGACCGACCUGGGCAUGAATT against SARM1
Second: GCUCAGUUCUCGUCAAGGATT against ARIH2
The median seed-adjusted z-score of the first is higher: 0.343 for the first, 0.0449 for the second.

Compared with AGUGAACUCCGGUCCUGCATT against RAB11FIP3, GCGAUGAGGUGGACUUGUATT against ST3GAL1 is higher in median seed-adjusted z-score: 0.0361 for the first, 0.255 for the second.

Going from GACCUGUCACAGAACCAGATT against VASN to GUCUUCAUGUAUGUCUUUUTT against GJB1, the median seed-adjusted z-score falls from 0.213 to 0.152.

Going from AGGUAGAAGAAAUGCAAUATT against PKIA to GCCUAUAGGAUUGAACCAATT against DDHD2, the median seed-adjusted z-score falls from 0.533 to 0.447.

Compared with GCUGGGUAGUUUGACUGAATT against TRIM61, CUCUUAUAGUUGAUCGUGATT against ATAD2B is higher in median seed-adjusted z-score: 0.0116 for the first, 0.0192 for the second.

First: CCAUAUCGAAUAAUAAUGATT against SCRT1
Second: GGUUCUGACAGACAAUGGATT against DPT
The median seed-adjusted z-score of the first is lower: -0.483 for the first, 0.073 for the second.

First: CCGAAUCAUUAUGCACCAATT against OCLN
Second: CAACCACACUAACGAGAUUTT against GLRX
The median seed-adjusted z-score of the first is higher: 0.232 for the first, -0.0561 for the second.

Compared with ACACCUGCCUGGUAGAGAATT against FGFR4, GAAACUUGAUUGAUCUUUATT against MITF is lower in median seed-adjusted z-score: 0.0825 for the first, -0.249 for the second.

First: GCAGGUCAAAUUUCCAUAATT against ZNF175
Second: CAAUAUCUGCUGUUAGCAATT against SCARB2
The median seed-adjusted z-score of the first is higher: -0.0194 for the first, -0.244 for the second.

First: GAUCAAAUAUGACUUCCUATT against GPR103
Second: GCUGGAAAAGGUUAACGAATT against PKNOX1
The median seed-adjusted z-score of the first is lower: 0 for the first, 0.68 for the second.

First: GGACAUGACAGCAACCUUUTT against EGR1
Second: GGUCAACUCUCUACUGAUATT against ARHGAP29
The median seed-adjusted z-score of the first is higher: 0.0836 for the first, -0.0483 for the second.

Going from GCAUAGAAGGCUUCACGAATT against PLCH1 to UCACUGAAAUGAAACUGGUTT against ACBD4, the median seed-adjusted z-score falls from -0.00634 to -0.363.

Compared with AAGAGAUUUUUGUAACUGATT against BCL2L14, CGAUUUGAAGGUCCAUAUATT against DNAJC2 is higher in median seed-adjusted z-score: -0.859 for the first, -0.0357 for the second.

Compared with GUCCUUUAACUGAAGCUUUTT against NDUFB9, GGACAGUAGUGUGCAACGATT against LRIT1 is higher in median seed-adjusted z-score: -0.982 for the first, -0.611 for the second.

First: UGAUGAAUGUUAUCGAGAATT against RFC2
Second: GCAGUUUCGAAAUCAACGATT against TEX14
The median seed-adjusted z-score of the first is higher: 0.00126 for the first, -0.107 for the second.

With CCUUCUACAGGAUCUCCAATT against ADRA1A the median seed-adjusted z-score was -1.06 (active).
For GGAGUUCUGUAACUCACUUTT against SLC38A2, the median seed-adjusted z-score was -1.04 (active).
In the case of GCCUCACAUUUUCUAAUGATT against RRM2, the median seed-adjusted z-score is reported as -3.84 (active).
For CCAAAAUUGAAGUAAUAGATT against GTF2E2, the median seed-adjusted z-score was -1.32 (active).
For CAAAUACCGUUAAGCUGGATT against HBA1, the median seed-adjusted z-score was -1.03 (active).
For GGAUAGCACAUGAUACAGATT against GAN, the median seed-adjusted z-score was -1.07 (active).
In the case of GGACUCUUCUUUAGCUUUATT against TSPAN31, the median seed-adjusted z-score is reported as -1.13 (active).
For GAGAAGAUCUGGAACUCAUTT against CRAT, the median seed-adjusted z-score was -1.42 (active).
In the case of CAAUGUCCGGAAGCAGUUUTT against ACAD8, the median seed-adjusted z-score is reported as 1.06 (active).
In the case of CCUCGACUAUUUUAAGACATT against UBA1, the median seed-adjusted z-score is reported as 1.34 (active).
